According to the supplement of paper PMC10646978:
± gives the standard deviation.

Tests used:
Conditions in all cases: modulator concentration 10 µM
[1] = test system: RAW-Dual (murine macrophage reporter line); experiment: NF-kB reporter (SEAP) activity fold change vs agonist alone; higher = enhanced NF-kB activity
Procedure, shortened: (§1)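 Compound reached 10 μM final in each well by pin transfer, onto RAW-Dual murine macrophage reporter cells seeded at 50 000 per well in 384-well plates. After 1 hour at 37 °C, the cells were stimulated overnight with a PRR agonist. SEAP in the supernatant was read with QUANTI-Blue at 620 nm absorbance for NF-κB, and Lucia luciferase was read with QUANTI-Luc luminescence for IRF. Each signal was turned into fold change against the mean agonist-only control on the same plate, and two replicate plates were averaged with propagated errors.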

[2] = test system: RAW-Dual (murine macrophage reporter line); experiment: IRF reporter (Lucia luciferase) activity fold change vs agonist alone; higher = enhanced IRF activity
Procedure, shortened: as §1

[3] = test system: RAW-Dual (murine macrophage reporter line); experiment: viability score (confluency relative to resting cells, overnight) (fraction); higher = more viable, active = viable (0.7 or more)
Procedure, shortened: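 Confluency was the readout: RAW-Dual macrophages were imaged with IncuCyte after an overnight exposure to compound at 10 μM final. IncuCyte software produced two masks over all imaged wells. The viability score expresses confluency against resting cells, and both masks had to exceed 70% of resting cells for a compound to meet the cutoff.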

[4] = agonist: CpG ODN 1826 0.5 ug/mL

COc1ccc(C(C)NC(=O)CCc2nnc3ccc(-c4ccc(C)c(C)c4)nn23)cc1OC (centres undefined)
NF-kB reporter [1, 4]: 1.3 ± 0.23
NF-kB reporter ([1]; agonist: LPS 0.1 ug/mL): 1.06 ± 0.083
NF-kB reporter ([1]; agonist: MPLA […]): 1.4 ± 0.38
IRF reporter ([2]; agonist: 3'3'-cGAMP 10 ug/mL): 0.301 ± 0.14
IRF reporter ([2]; agonist: LPS 0.1 ug/mL): 0.963 ± 0.088
IRF reporter ([2]; agonist: MPLA […]): 0.623 ± 0.089
viability score [3]: 1.01 (active)

O=C(Nc1ccc([N+](=O)[O-])cc1Br)C1CC12CCC2 (centres undefined)
NF-kB reporter [1, 4]: 0.957 ± 0.074
NF-kB reporter ([1]; agonist: LPS 0.1 ug/mL): 0.83 ± 0.068
NF-kB reporter ([1]; agonist: MPLA […]): 1.05 ± 0.13
IRF reporter ([2]; agonist: 3'3'-cGAMP 10 ug/mL): 1.03 ± 0.049
IRF reporter ([2]; agonist: LPS 0.1 ug/mL): 1.39 ± 0.27
IRF reporter ([2]; agonist: MPLA […]): 1.55 ± 0.38
viability score [3]: 1.02 (active)

CCCN(CCC)C(=O)C1=Cc2ccc(-c3ccc(C(=O)N4CCCC4)cc3)cc2N=C(N)C1
NF-kB reporter [1, 4]: 0.432 ± 0.022
NF-kB reporter ([1]; agonist: LPS 0.1 ug/mL): 1.08 ± 0.17
NF-kB reporter ([1]; agonist: MPLA […]): 1.12 ± 0.11
IRF reporter ([2]; agonist: 3'3'-cGAMP 10 ug/mL): 0.724 ± 0.034
IRF reporter ([2]; agonist: LPS 0.1 ug/mL): 1.29 ± 0.29
IRF reporter ([2]; agonist: MPLA […]): 1.58 ± 0.49
viability score [3]: 0.957 (active)

CCOC(=O)c1ccccc1NC(=O)CN(c1cc(C)ccc1OC)S(C)(=O)=O
NF-kB reporter [1, 4]: 1.05 ± 0.097
NF-kB reporter ([1]; agonist: LPS 0.1 ug/mL): 1.03 ± 0.068
NF-kB reporter ([1]; agonist: MPLA […]): 0.994 ± 0.047
IRF reporter ([2]; agonist: 3'3'-cGAMP 10 ug/mL): 1.01 ± 0.21
IRF reporter ([2]; agonist: LPS 0.1 ug/mL): 1.05 ± 0.11
IRF reporter ([2]; agonist: MPLA […]): 1 ± 0.2
viability score [3]: 1 (active)

CCCCOc1ccc(OCCCN2CCOCC2)cc1.Cl
NF-kB reporter [1, 4]: 1.2 ± 0.09
NF-kB reporter ([1]; agonist: LPS 0.1 ug/mL): 1.27 ± 0.16
NF-kB reporter ([1]; agonist: MPLA […]): 1.25 ± 0.1
IRF reporter ([2]; agonist: 3'3'-cGAMP 10 ug/mL): 0.643 ± 0.054
IRF reporter ([2]; agonist: LPS 0.1 ug/mL): 0.852 ± 0.051
IRF reporter ([2]; agonist: MPLA […]): 0.836 ± 0.071
viability score [3]: 0.981 (active)

O=C(NC1CCN(c2ncnc3c2CCCC3)CC1)c1ccc(=O)[nH]c1
NF-kB reporter [1, 4]: 1.09 ± 0.13
NF-kB reporter ([1]; agonist: LPS 0.1 ug/mL): 1.09 ± 0.11
NF-kB reporter ([1]; agonist: MPLA […]): 0.949 ± 0.057
IRF reporter ([2]; agonist: 3'3'-cGAMP 10 ug/mL): 0.957 ± 0.096
IRF reporter ([2]; agonist: LPS 0.1 ug/mL): 1.24 ± 0.11
IRF reporter ([2]; agonist: MPLA […]): 1.07 ± 0.1
viability score [3]: 1.02 (active)

CCOC(=O)C1=C(C)NC(C)=C(C(=O)OC)C1c1ccc(Cl)cc1 (centres undefined)
NF-kB reporter [1, 4]: 0.607 ± 0.14
NF-kB reporter ([1]; agonist: LPS 0.1 ug/mL): 0.448 ± 0.035
NF-kB reporter ([1]; agonist: MPLA […]): 0.563 ± 0.062
IRF reporter ([2]; agonist: 3'3'-cGAMP 10 ug/mL): 1 ± 0.057
IRF reporter ([2]; agonist: LPS 0.1 ug/mL): 1.01 ± 0.1
IRF reporter ([2]; agonist: MPLA […]): 1.26 ± 0.21
viability score [3]: 0.598 (inactive)

CC1(C)CC(=O)C2=C(C1)OC(N)=C(C#N)C21C(=O)Nc2ccc(Br)cc21 (centres undefined)
NF-kB reporter [1, 4]: 0.954 ± 0.077
NF-kB reporter ([1]; agonist: LPS 0.1 ug/mL): 1.05 ± 0.08
NF-kB reporter ([1]; agonist: MPLA […]): 0.955 ± 0.057
IRF reporter ([2]; agonist: 3'3'-cGAMP 10 ug/mL): 0.967 ± 0.032
IRF reporter ([2]; agonist: LPS 0.1 ug/mL): 1.18 ± 0.1
IRF reporter ([2]; agonist: MPLA […]): 1.03 ± 0.096
viability score [3]: 1.01 (active)

CC(C)c1cc(-c2n[nH]c(=O)n2-c2ccc3c(ccn3C)c2)c(O)cc1O
NF-kB reporter [1, 4]: 0.0963 ± 0.0078
NF-kB reporter ([1]; agonist: LPS 0.1 ug/mL): 0.155 ± 0.012
NF-kB reporter ([1]; agonist: MPLA […]): 0.681 ± 0.062
IRF reporter ([2]; agonist: 3'3'-cGAMP 10 ug/mL): 1.08 ± 0.059
IRF reporter ([2]; agonist: LPS 0.1 ug/mL): 1.22 ± 0.09
IRF reporter ([2]; agonist: MPLA […]): 1.41 ± 0.12
viability score [3]: 0.542 (inactive)

CN(C)CCNC(=S)NC(=O)C12CCC3CC(CC(C3)C1)C2
NF-kB reporter [1, 4]: 0.978 ± 0.1
NF-kB reporter ([1]; agonist: LPS 0.1 ug/mL): 1 ± 0.094
NF-kB reporter ([1]; agonist: MPLA […]): 0.982 ± 0.062
IRF reporter ([2]; agonist: 3'3'-cGAMP 10 ug/mL): 0.994 ± 0.033
IRF reporter ([2]; agonist: LPS 0.1 ug/mL): 1.5 ± 0.17
IRF reporter ([2]; agonist: MPLA […]): 1.07 ± 0.068
viability score [3]: 1.01 (active)

Cc1ccc(C(=O)NC(Oc2ccc3ccccc3c2)C(Br)(Br)Br)cc1 (centres undefined)
NF-kB reporter [1, 4]: 0.799 ± 0.045
NF-kB reporter ([1]; agonist: LPS 0.1 ug/mL): 1.02 ± 0.092
NF-kB reporter ([1]; agonist: MPLA […]): 0.86 ± 0.053
IRF reporter ([2]; agonist: 3'3'-cGAMP 10 ug/mL): 0.598 ± 0.047
IRF reporter ([2]; agonist: LPS 0.1 ug/mL): 1.51 ± 0.12
IRF reporter ([2]; agonist: MPLA […]): 1.27 ± 0.14
viability score [3]: 0.998 (active)

Cc1ccc(O)c([C@H](CCN(C(C)C)C(C)C)c2ccccc2)c1.O=C(O)[C@H](O)[C@@H](O)C(=O)O
NF-kB reporter [1, 4]: 0.67 ± 0.061
NF-kB reporter ([1]; agonist: LPS 0.1 ug/mL): 0.881 ± 0.081
NF-kB reporter ([1]; agonist: MPLA […]): 1.26 ± 0.089
IRF reporter ([2]; agonist: 3'3'-cGAMP 10 ug/mL): 0.656 ± 0.042
IRF reporter ([2]; agonist: LPS 0.1 ug/mL): 0.951 ± 0.051
IRF reporter ([2]; agonist: MPLA […]): 0.729 ± 0.073
viability score [3]: 0.979 (active)
